These sequences were tested against SNRNP70 (assay: pooled miR-30 sensor sort-seq; sequence = guide strand). Details: shRNA.
Also: reference of the scale not given here.

Row | Sequence | sensor-assay potency score (higher = more potent)
1 | TAGCGGGAGGTGTCATCGCGGC | -0.939
2 | TTGATAGGTCCGTACACCTCAA | -0.456
3 | TTTGATAGGTCCGTACACCTCA | 0.253

What follows are sequences tested against SNRPD1 in the same assay as above. Details: shRNA.

Row | Sequence | sensor-assay potency score (higher = more potent)
4 | TCTTCCTGCAACAGCTTCCCTT | -1.09
5 | TCAACATCCACAAGTAGTGTAT | -0.261
6 | TGTGATTGTTCCATGGACCTGT | 1.16
7 | TAGATTTCACCTTAGGTTCAAC | -0.589
8 | TATCCAGAGGTAAACTGTCTGG | -1.01
9 | TACAGGTTCTCTGTTCTTCAGG | -0.643
10 | TTAAGATGTGTATTCATGCTGA | -0.136
11 | TCATGCTGACATCCACACCTGT | -0.408
12 | TAGAATAAAATACCGAATGTTA | -0.767
13 | TTCAACATCCACAAGTAGTGTA | 0.419
14 | TTCTCTGTTCTTCAGGGTCATT | -1.71
15 | TCTGGTAGAATAAAATACCGAA | 0.138

Each sequence was assayed against SNTG1 in the same assay as above. Details: shRNA.

Row | Sequence | sensor-assay potency score (higher = more potent)
16 | TAGGTCTTGCACTGTATCCGTT | -0.173
17 | TTAGAGTCACTTCTTCTCCAGC | -1
18 | TAGCACACATGCATAGGTCTTG | 0.196
19 | TTGGAGCACATGCACAATCTTC | -1.22
20 | TTATCTGTAGAATTGCATCTCC | 0.36
21 | TGAAGCACTGTTTCCGTCGGTC | -0.425
22 | TTTAATATTGTGCTTTGTGAGA | -0.565
23 | TGACTTTCTAGCACACATGCAT | -0.281
24 | TTGTCTTCTGATGGTCACCGTT | -1.02
25 | TTTGTTGCAGCATCAAAGCAGA | -0.518
26 | TAATGTGTCTGTATTGTTGGGA | 0.882
27 | TTGCTCGTGGTAGCAGAGCTGG | -1.52

What follows are sequences tested against SNX19 in the same assay as above. Details: shRNA.

Row | Sequence | sensor-assay potency score (higher = more potent)
28 | TTATTGAGGTGACAGCTCGATC | -1.16
29 | TTTCTTCACACATCCCACCCAA | -0.125
30 | TTTCCAGTAACTTTGTCTGTTT | -0.546
31 | TGAACTTTCGTAGATCTGGTTT | -0.266
32 | TAAAGGACTGATTATAACCGTA | -0.44
33 | TACTCTGTCACTGTCCATGTTT | -0.134
34 | TAACTCTACTTCCCTGACCTGG | -0.776
35 | TTCTACTCTGTCACTGTCCATG | -0.887
36 | TGAGGTGACAGCTCGATCCAGC | 0.362
37 | TAGATCTGGTTTCTCCTCCAGA | -0.172
38 | TTAATATACAGCACTTCCCTGT | 0.105
39 | TACTTCACAGTATAGAGTGTGT | -0.265
